Source: PubChem (National Center for Advancing Translational Sciences (NCATS))
Sampled rows, rich in hits. Any-hit rate of the full collection: about 19%.
MARV entry inh: Marburg virus entry inhibition; hit rate 1.8% among 300,000; Potency, µM (top dose mostly 37.8 µM), for the others: at the highest dose activity change, negative = inhibition, most hits filed as inhibitors; AID 540276; Marburg virus pseudotyped entry inhibition, cell reporter; calls by dose curve; tested in HEK293 cells; further: potency means the concentration at half of the fitted maximal effect; on the % scale 0 is the no-effect control and ±100 the full control effect
Lassa entry inh: blocks Lassa virus binding to or entry into cells; Lassa virus pseudotype entry inhibition, cell reporter; hit rate 1.2% among 300,000; Potency, µM (top dose mostly 37.9 µM), for inactives: at the highest dose activity change, negative = inhibition, usual class: inhibitors; AID 540256; calls by dose curve; tested in HEK293 cells; further: potency means the concentration at half of the fitted maximal effect; on the % scale 0 is the no-effect control and ±100 the full control effect; nearly all actives have a fitted effect of over 50% in size
Shiga inhibitor: inhibitors of Shiga toxin in Vero cells | Vero cells, Shiga toxin protein synthesis inhibition reporter | inhibition, % at 38.7 µM | hit rate 9.2% among 290,000 | AID 2315; in the data active means inhibition mostly above about 28%, no sharp cut-off; inactive means mostly below about 43%; further: 0% is about no effect
Pf growth 48h: P. falciparum growth inhibition at 48 hours (one generation); Potency, µM (series often up to 28.7 µM), without a hit: top-dose activity change, negative = inhibition, actives largely listed as inhibitors; P. falciparum luciferase growth in erythrocytes, 48 h; hit rate 5.9% among 310,000; further: potency means the concentration at half of the fitted maximal effect; on the % scale 0 is the no-effect control and ±100 the full control effect
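Luminescence readout; reporter = integrated firefly luciferase in P. falciparum. RBC culture at 2% hematocrit, 0.1% parasitemia final, 37 C/5% CO2; decreased signal taken as growth inhibition.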
Cycloheximide cs: counter-screen for Shiga toxin inhibitors: cycloheximide protein synthesis inhibition; max response, %; cell reporter, cycloheximide protein synthesis inhibition counterscreen; hit rate 12% among 300,000; in the data active means max response mostly above about 13%, no sharp cut-off; inactive means mostly below about 14%; further: read at 38.3 µM for the half of the compounds with a filed dose; 0% is about no effect
Pf growth 96h: P. falciparum growth inhibition at 96 hour, primary screen for plastid delayed-death inhibitors; hit rate 6.9% among 320,000; AID 504834; P. falciparum luciferase reporter growth, 96 h; Potency, µM (doses to about 28.7 µM), without a hit: at the top dose activity change, negative = inhibition, hits mostly inhibitors; further: potency means the concentration at half of the fitted maximal effect; on the % scale 0 is the no-effect control and ±100 the full control effect
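Cell-based qHTS: luciferase-tagged P. falciparum in erythrocytes (2% hematocrit, 0.05% parasitemia final) incubated with compounds for 96 hours, 37 C, 5% CO2; luciferase detection reagent then added and luminescence measured.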
* = called active by the depositor; i = inactive; ? = inconclusive; . = no result shown; [ ] = remark or other dose. Unless noted, the call rests on the fitted dose curve; in most records, active means well fitted inhibition curve with a large enough effect; inconclusive means small, poorly fitted or top-dose-only effect, or another doubt; inactive means no such curve, though single readings can be large or run the other way.

SMILES	MARV entry inh	Lassa entry inh	Shiga inhibitor	Pf growth 48h	Cycloheximide cs	Pf growth 96h
O=C(O)C(Cc1ccccc1)NS(=O)(=O)c1ccc(Cl)cc1 (stereo not drawn)	.	.	-5	-9%	-6	36%
O=C(Cc1ccccc1[N+](=O)[O-])OCC(=O)c1c[nH]c2ccccc12	12%	22%	.	37%	.	19%
CC(=C/c1ccco1)/C=N/N1CCN(c2ccccc2)CC1	-23%	1%	86*	251%	46*	i
CCn1c2ccccc2c2cc(/C=N/n3c(C)nnc3C)ccc21	?	?	-36	-5%	1	.
CCc1nnc(NC(=O)c2cc(Cl)ccn2)s1	?	-28%[46.1 µM]	77*	?	41*	5.9µM*
COc1ccc(NC(=S)NC(=O)C2CCCCC2)cc1	.	.	-5	-20%	-3	29%
Cc1ccc(-c2nc3cc(Cl)ccc3o2)cc1NC(=O)c1cc([N+](=O)[O-])ccc1N1CCOCC1	2%[46.1 µM]	0%[46.1 µM]	.	.	.	.
CC1CN(C(=O)c2cc([N+](=O)[O-])cc([N+](=O)[O-])c2)CC(C)O1 (stereo not drawn)	-25%[46.1 µM]	22%[46.1 µM]	104*	123%	42*	1%
CCOC(=O)c1sc(NC(=S)NC(=O)C2CCCC2)cc1C	20%	?	10*	?	11	9.3µM*
CN(C(=O)c1cccc(COc2ccc(Cl)cc2Cl)c1)c1ccccc1	?	?	185*	109%	171*	?
CN(CC(=O)Nc1ccc(Cl)cc1)C(=O)C1=COCCO1	17%	5%	.	11%	.	0%
O=C(NCCc1ccccn1)/C(=C/c1ccco1)NC(=O)c1ccccc1	3%[46.1 µM]	8%[46.1 µM]	49*	74%	33*	29%
O=c1c2ccccc2nc(/C=C/c2ccccc2O)n1-c1ccccc1O	.	.	23	?	13	?
O=C(COC(=O)COc1ccccc1[N+](=O)[O-])Nc1cccc(Br)c1	17%	28%	-6	20%	15*	44%
COc1cccc(N2CCN(CC(=O)NCc3ccccc3)CC2)c1	1%	?	-18	-5%	-4	30%
CC(C)C[C@H](NC(=O)c1[nH]cnc1C(=O)Nc1ccc(Cl)cc1)C(=O)OC(C)(C)C	.	.	-4	13µM*	9	13µM*
CC(C)C[C@H](NC(=O)c1nc[nH]c1C(=O)NCC(=O)OC(C)(C)C)C(=O)OC(C)(C)C	.	.	3	?	-3	?
COc1ccccc1CNCC(O)(c1ccc(Cl)cc1)c1ccc(Cl)cc1	?	?	5	1.7µM*	-2	1.7µM*
CCC(C)(C(=O)Nc1ccc2c(c1)OCCO2)N(C(C)=O)c1ccc(C(N)=O)cc1 (stereo not drawn)	15%	-1%	-16	18%	2	?
Oc1cccc2c(NC(=S)Nc3ccc(OC(F)F)cc3)cccc12	?	?	88*	2%	74*	?
N#Cc1ccccc1Cn1c(=O)n(C2CCCC2)c(=O)c2ccccc21	-2%	-1%	4	.	3	.
CC(=NNC(=S)N1CCN(c2ccccn2)CC1)c1ccccn1	?	-9%	.	.	.	.
CCCCCCCC/C=C\CCCCCCCC(=O)NCCO	?	3%	.	2.9µM*	.	2.6µM*
CC1=CC2=NC(=O)/C(=C\c3cc(C)n(-c4ccc(F)cc4)c3C)C(=N)N2O1	-13%	1%	-12	4.7µM*	-5	?
Cc1ccc(NC(=O)CNc2ccc(Cl)c(Cl)c2)cc1S(=O)(=O)N(C)C	?	?	16	-4%	-1	?
SMILES	MARV entry inh	Lassa entry inh	Shiga inhibitor	Pf growth 48h	Cycloheximide cs	Pf growth 96h
Cc1ccc(S(=O)(=O)Nc2ccc(NC(=O)/C=C/C(=O)O)cc2)cc1	-21%[46.1 µM]	11%[46.1 µM]	-23	5%	6	0%
CCOCCCN(Cc1ccco1)S(=O)(=O)c1csc(C(N)=O)c1	.	.	3	20%	-2	13µM*
COc1ccccc1CC1/C(=N/O)C2CCN1CC2 (stereo not drawn)	0%	-2%	-2	-5%	-4	?
O=C(NCc1ccccc1)c1cccc(COc2ccccc2Cl)c1	?	?	120*	84%	61*	170%
CCOC(=O)N/N=C/C=C/c1ccccc1	?	-27%	60*	73%	61*	?
Cc1noc(/C=C/c2ccco2)c1S(=O)(=O)N1CCC(C(=O)N2CCc3ccccc3C2)CC1	-29%	?	47*	9.3µM*	19*	?
O=C1CC(c2ccco2)Cc2nc(Nc3nc(-c4ccccc4)c4ccccc4n3)ncc21 (stereo not drawn)	10%	2%	-3	-21%	-1	?
COc1ccc(/C=C/C(O)=C2/C(=O)N(C)C3(C)CC2c2ccccc2O3)cc1 (stereo not drawn)	8.2µM*	?	-2	13µM*	-3	0%
O=C(C[n+]1cccc(CNC(=O)c2ccc(OC(F)F)cc2)c1)Nc1ccc(F)cc1	-4%	1%	10	8.3µM*	-2	0.74µM*
CCn1c(CNC(=O)c2ccc(OC)cc2)nnc1SCC(=O)Nc1cc(C)ccc1C	?	-6%[46.1 µM]	.	.	.	.
C=CCc1cc(C)ccc1OCCOCCC(C(=O)OCC)C(=O)OCC	?	-1%	10	-21%	1	12µM*
CCC[N+]12CCC(CC1)C(C(O)(c1ccccc1)c1ccccc1)C2 (stereo not drawn)	.	.	-11	?	-2	5.2µM*
OC(CN(c1ccccc1)c1ccccc1)Cn1cnc2ccccc21 (stereo not drawn)	?	-6%	30	12µM*	-3	i
COc1cccc(/C=N/Nc2cc(-n3nc(C)cc3-c3ccccc3)ncn2)c1O	?	?	-12	5.9µM*	-4	-14%
CCC(C(=O)NC1CCCC1)N(Cc1cccs1)C(=O)Cn1nnc(-c2ccc(OC)c(OC)c2)n1 (stereo not drawn)	?	1%	2	?	-2	?
S=c1nccc(-c2ccc(Cl)cc2)[nH]1	16%	23%	3	20%	1	12%
Cc1cccc(-c2cc3nc4c(c(N5CCC6(CC5)OCCO6)n3n2)CCCC4)c1	?	3%	.	.	.	.
CC(=O)c1ccc(S(=O)(=O)NCc2ccc(C(=O)NCC(c3ccccc3)N(C)C)cc2)cc1 (stereo not drawn)	?	10%	21	13µM*	7	?
COc1ccc(OC)c(-n2c(CNC3CCN(Cc4ccccc4)CC3)nc3ccccc3c2=O)c1	-13%	9%	-15	.	-5	12µM*
COc1ccc(Cc2nnc(NC(=O)CS(=O)(=O)c3ccccc3)s2)cc1OC	17%[46.1 µM]	14%[46.1 µM]	0	-13%	-1	-20%
O=C(COC(=O)CC(c1ccccc1)c1ccccc1)Nc1ccc(F)c(F)c1	.	.	-10	-6%	-2	1%
CCCCc1cc(=O)oc2cc(C)cc(OCC(=O)NCc3ccncc3)c12	-26%[46.1 µM]	15%[46.1 µM]	-17	?	-4	2.3µM*
CCOc1ccc(S(=O)(=O)N(C)c2ccc(OCC(=O)NCc3ccc(C(=O)OC)cc3)cc2)cc1	2%[46.1 µM]	3.2µM*	-8	-18%	2	-31%
